Assay [1] can be described thus: qHTS assay for small molecules that induce genotoxicity in human embryonic kidney cells expressing luciferase-tagged ATAD5 (AID 651632). Also: nearly all actives have a fitted effect of over 15% in size. A digest of the protocol: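 DMSO vehicle served as the control. HEK293T reporter cells, 16 hr at 37C, then 30 min Amplite at room temperature; ATAD5 induction is measured as luciferase activity.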
For orientation: qHTS replaces the single test concentration by a dilution series.

Assay [2] can be described thus: qHTS assay for small molecule agonists of the p53 signaling pathway - cell viability (AID 651633; calls by dose curve; also: nearly all actives have a fitted effect of over 30% in size; also: potency is read from the fitted curve at half-maximal effect). A digest of the protocol:
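Viability counter-read: CellTiter-Glo luminescence (30 min, room temperature) in the same p53RE-bla plates. These plates had been exposed to compounds for 16 h at 37 C.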

Assay [3] can be described thus: qHTS assay for small molecule disruptors of the mitochondrial membrane potential - cell viability (AID 720634; calls by dose curve; also: nearly all actives have a fitted effect of over 20% in size; also: potency is read from the fitted curve at half-maximal effect). A digest of the protocol: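 Viability of HepG2 cells is scored from ATP content by luminescence; cells are exposed to compound for 1 hr at 37 C and 5% CO2, then dosed with m-MPI dye before the CellTiter-Glo reagent.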
Assay [4] is described as follows: qHTS assay for small molecule disruptors of the mitochondrial membrane potential (AID 720635). Also: potency is read from the fitted curve at half-maximal effect. A digest of the protocol: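 Mitochondrial membrane potential tracked with Mito-MPS dye, red aggregates (ex 540/em 590 nm) against green monomers (ex 490/em 535 nm). Compound treatment 1 hr at 37C, dye 30 min in HepG2.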
Assay [5] is described as follows: qHTS assay to test for compound auto fluorescence at 590 nm (red) in HepG2 cells (AID 720674). A digest of the protocol:
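Red autofluorescence (Ex/Em 540/590 nm, Rose Bengal sodium equivalents) was measured in HepG2 cells, 2,000 per well in MEM plus 10% FBS, plated overnight at 37 C. Readings were taken 1 hr after adding 23 nL compound or DMSO, at 37 C and 5% CO2.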

The nature of assay [6]: qHTS assay to test for compound auto fluorescence at 535 nm (green) in HepG2 cells (AID 720675).
Assay [7] in a line: qHTS assay to test for compound auto fluorescence at 460 nm (blue) in HEK293 cells (AID 720678). A digest of the protocol:
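Measured: blue fluorescence (Ex 405/Em 460 nm) of compound-treated HEK293 cells, incubated overnight at 37C with 5% CO2 and scaled to triamterene equivalents.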

A short description of assay [8]: qHTS assay to test for compound auto fluorescence at 590 nm (red) in HEK293 cells (AID 720679). A digest of the protocol: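 Using HEK293 cells at 2,000 per well, the screen added 23 nL of each compound after cell attachment and incubated overnight (37C, 5% CO2). The plate reader then captured red-label fluorescence, Ex/Em 540/590nm.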
Assay [9] in a line: qHTS assay for small molecules that induce genotoxicity in human embryonic kidney cells expressing luciferase-tagged ATAD5 - cell viability (AID 651634; calls by dose curve; also: nearly all actives have a fitted effect of over 25% in size; also: potency is read from the fitted curve at half-maximal effect). A digest of the protocol: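 Here HEK293T cells with the ATAD5 luciferase reporter are incubated with test compounds for 15.5 hr, and cytotoxicity is then gauged by measuring protease activity in live cells using fluorescence.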

Unmarked numbers belong to inactive results. Records with an inconclusive call do not appear. Calls of active or inactive are those of the source. Unless noted, calls follow the shape of the dose curve; as a rule, active = well fitted curve in the direction sought with a large enough effect in the repeat runs; inconclusive = weak or mixed curves; inactive = no such curve, though single readings can be large; an effect the other way counts as inactive or inconclusive.
% is scaled to controls: 0 for no effect and ±100 for the full control effect.

As for `CC(=O)[O][Pb]([c]1ccccc1)([c]1ccccc1)[c]1ccccc1`, the Potency entry in assay [1], in assay [6] and in [7] was “inactive” in each case. In addition, the figures for the Potency in [2], in [3] and in [4] were 2.73 µM (active), 30.6 µM (active) and 1.09 µM (active), respectively. The molecule was classed as inactive in [5] and in [8].
Take `COc1c2c(cc3c1OCO3)CCN(C)C2`: the Potency result in [1], in [2], in assay [9] and in assay [3] was “inactive” in each case. Besides, the fluorescence, relative to Rose Bengal in [5] is 0.142% [at 18.6 µM]. Also, the fluorescence, % of fluorescein control in [6] is -0.0459% [at 18.6 µM]. The fluorescence, % of triamterene in [7] is 0.0083% [at 18.6 µM]. Also, in assay [8], the fluorescence, % of fluorescent control was -0.0835% [at 18.6 µM].
Turning to `CNC(=O)/C=C(\C)OP(=O)(OC)OC`, the Potency result in assay [1], in assay [2], in [9], in [6] and in assay [7] was “inactive” each time. Besides, the molecule was called inactive in [5] and in assay [8].
Take `O=C(N[C@H]1N=C(c2ccccc2F)c2cccc3c2N(CC3)C1=O)c1cc2ccccc2[nH]1`: the Potency result in assay [1], in assay [2], in [9], in assay [3] and in assay [7] was “inactive” throughout. Further, the call in assay [5] and in [8] was inactive.
Turning to `BrCCCBr`, the Potency entry in assay [1], in assay [2], in assay [3], in [4], in [6] and in [7] was “inactive” in each case. The molecule was called inactive in [5] and in assay [8].
With `c1ccc2nc(N3CCNCC3)ccc2c1`, the Potency entry in assay [1], in assay [2], in assay [9], in [3], in [6] and in assay [7] was “inactive” in each case. Further, the outcome in assay [5] and in [8] was inactive.
In the case of `CCCCN(CCCC)C(=S)[S-].CCCCN(CCCC)C(=S)[S-].[Ni+2]`, the Potency result in [1], in [2], in assay [9], in assay [3], in assay [6] and in assay [7] was “inactive” each time. For the same molecule, the molecule was called inactive in [5] and in assay [8].
`O=S(=O)(NS(=O)(=O)C(F)(F)F)C(F)(F)F`: the Potency entry in [1], in assay [2], in assay [9], in [3], in assay [6] and in [7] was “inactive” in each case. The result in assay [5] and in assay [8] was inactive.
For the molecule `CCCCC(CC)COC(=O)c1ccccc1C(=O)OCC(CC)CCCC` (stereo not drawn), the Potency result in assay [1], in assay [2], in assay [9], in assay [3], in assay [6] and in assay [7] was “inactive” each time. In addition, the molecule was classed as inactive in assay [5] and in assay [8].
Turning to `[O-][Cl+3]([O-])([O-])O`, the Potency result in [1], in assay [2], in [9], in assay [3] and in [7] was “inactive” each time. Further, the result in [5] and in assay [8] was inactive.
Regarding `CC(C)C(Br)C(=O)NC(N)=O` (stereo not drawn), the Potency entry in assay [1], in [2], in assay [9] and in [7] was “inactive” in each case. Moreover, the result in [5] and in assay [8] was inactive.
Turning to `O=C(NC(=O)c1c(F)cccc1F)Nc1ccc(Oc2ccc(C(F)(F)F)cc2Cl)cc1F`, the Potency result in [1], in assay [2], in [9], in assay [6] and in assay [7] was “inactive” in each case. For the same molecule, the result in assay [5] and in [8] was inactive.
For `COC(=O)/C=C(\C)OP(=O)(OC)OC`, the Potency entry in [1], in assay [2], in [9], in assay [6] and in assay [7] was “inactive” each time. Also, the result in assay [5] and in [8] was inactive.
`O=S1(=O)OCC2C(CO1)C1(Cl)C(Cl)=C(Cl)C2(Cl)C1(Cl)Cl` (stereo not drawn): the Potency result in assay [1], in assay [2], in assay [9], in assay [6] and in [7] was “inactive” in each case. In addition, the Potency in [4] was 13.7 µM (active). In addition, the molecule was called inactive in [8].
As for `Fc1ccc(C(OCCN2CCN(CCCc3ccccc3)CC2)c2ccc(F)cc2)cc1`, the Potency entry in [1], in [3], in [6] and in assay [7] was “inactive” throughout. Besides, the Potency in [2] is 26.6 µM (active); in [9], 29.8 µM (active). Also, the molecule was called inactive in assay [5] and in [8].
As to `S=C=Nc1ccccc1`, the Potency entry in [1], in [2], in assay [3], in assay [6] and in assay [7] was “inactive” throughout. Further, the Potency in assay [4] was 28.2 µM (active). The molecule was classed as inactive in assay [5] and in [8].
On to `CC(C)[C@@H](Nc1ccc(C(F)(F)F)cc1Cl)C(=O)OC(C#N)c1cccc(Oc2ccccc2)c1` (stereo partly drawn), for which the Potency result in assay [1], in assay [2], in assay [9], in assay [6] and in assay [7] was “inactive” throughout. In addition, the Potency in assay [4] was 26.3 µM (active). Besides, the molecule was classed as inactive in [5] and in assay [8].
As to `Cc1c([N+](=O)[O-])cc2c(c1[N+](=O)[O-])C(C)(C)CC2(C)C`, the Potency result in assay [1], in [2], in [9] and in assay [7] was “inactive” throughout. Also, the Potency in assay [4] was 30.6 µM (active). Also, the outcome in assay [5] and in [8] was inactive.
Turning to `COC(=O)C(C)N(C(=O)c1ccco1)c1c(C)cccc1C` (stereo not drawn), the Potency entry in assay [1], in assay [2], in assay [3], in [4], in assay [6] and in assay [7] was “inactive” throughout. Further, the molecule was classed as inactive in assay [5] and in [8].
`CCOC(=O)Cc1ccccc1`: the Potency entry in assay [1], in assay [2], in assay [9], in [3], in [6] and in assay [7] was “inactive” in each case. Further, the molecule was called inactive in assay [5] and in [8].
As to `CCCCN(CCCC)C(=S)S`, the Potency result in assay [1], in assay [2], in assay [9], in assay [3] and in [7] was “inactive” throughout. The call in assay [8] was inactive.
Regarding `Cc1cc2c3c(c1)C(c1ccccc1)=N[C@@H](NC(=O)c1ccncc1)C(=O)N3CC2`, the Potency entry in assay [1], in assay [2], in [9], in assay [3], in [6] and in assay [7] was “inactive” in each case. Moreover, the outcome in assay [5] and in [8] was inactive.
As for `NC1CCC(CC2CCC(N)CC2)CC1` (stereo not drawn), the Potency result in assay [1], in [2], in [3], in [4], in [6] and in assay [7] was “inactive” each time. Further, the molecule was called inactive in [5] and in assay [8].
